# Records with an inconclusive call do not appear. Where a call stands in place of a potency, no number is given. Unmarked numbers belong to inactive results. Calls of active or inactive are those of the source. Calls come from the whole dose curve; tested in HEK293 reporter line.
# Experiment: qHTS for Inhibitors of the Functional Ribonucleoprotein Complex (vRNP) of Lymphocytic Choriomeningitis Arenaviruses (LCMV): Viability assay - alamar blue signal for LCMV Primary Screen (AID 1347085); note: nearly all actives have a fitted effect of over 80% in size
# Conditions: alamar blue viability counter-screen, LCMV vRNP screen cells; series mostly up to 57.5 µM
# Potency is the fitted concentration of half-maximal effect.
SMILES,Potency,"activity change, negative = lower viability"
Cc1cnc(C)c(C)n1,inactive,–
C=C1CC[C@H](O)C/C1=C/C=C1\CCC[C@]2(C)[C@@H]([C@H](C)CCC(O)C(C)(C)O)CC[C@@H]12 (stereo not given in full),inactive,–
Cc1ccc(-c2ccccc2)cc1,inactive,–
C=C(C)[C@@H]1CCC2=CCC[C@@H](C)[C@]2(C)C1,inactive,–
CC(=O)O[C@H](COc1c2ccoc2cc2oc(=O)ccc12)C(C)(C)O,inactive,–
C/C=C(\C)C(=O)O[C@@H]([C@H](O)c1cc2ccc(=O)oc2cc1OC)C(C)(C)O,inactive,–
C[C@]12O[C@H](C[C@@]1(O)C(=O)O)n1c3ccccc3c3c4c(c5c6ccccc6n2c5c31)CNC4=O,–,6.16% [at 5.82 µM]
C[C@@H]1C(=O)CC2C(C)(C)CCC[C@]2(C)[C@@]1(O)CCc1ccoc1 (stereo not given in full),inactive,–
COc1cc2c3c(c1OC)-c1cc(O)ccc1CC3NCC2 (stereo not given),inactive,–
C/C=C/c1ccc2oc(-c3ccc(O)cc3)c(C)c2c1,inactive,–
COc1cc2ccc(=O)oc2cc1O,inactive,–
CC/C=C\CC1=C(C)CCC1=O,inactive,–
C=CCc1ccc(O)c(-c2cc(CC=C)ccc2O)c1,inactive,–
COc1cc2c(cc1OC)[C@@H]1Cc3cc4c(cc3[C@H](C2)N1C)OCO4,inactive,–
CO[C@H]1[C@@H](OC)CC(OC2OC(CO)C(O)C(O)C2O)/C(=C\C#N)[C@@H]1O (stereo not given in full),inactive,–
CCCCC/C=C\C/C=C\C/C=C\C=C\C(O)CCCC(=O)O (stereo not given),–,16.2% [at 0.757 µM]
CC12CCC(=O)C=C1CCC1C2C(O)CC2(C)C(O)CCC12 (stereo not given),inactive,–
CC1CCC(=O)O1 (stereo not given),inactive,–
CC(C)CCC[C@@H](C)[C@@H]1CC[C@H]2C3=CC=C4CC(O)CC[C@]4(C)[C@H]3CC[C@@]21C (stereo not given in full),inactive,–
O=C1CCCCCCCCCCCCCCO1,inactive,–

SMILES,Potency,"activity change, negative = lower viability"
CC(C)(O)c1ccc2c(c1)CCC1C(C)(C(=O)O)CCCC21C (stereo not given),inactive,–
Cc1c(O)ccoc1=O,inactive,–
COc1ccc(-c2cnc(-c3cccnc3)o2)cc1,inactive,–
O=C(O)CCCCCCCCCC(=O)O,inactive,–
CC(=O)OCC=C(C)C,inactive,–
COC(=O)c1ccccc1-n1c(C)nc2ccccc2c1=O,inactive,–
CN1c2c(nc(N)[nH]c2=O)NCC1CNc1ccc(C(=O)NC(CCC(=O)O)C(=O)O)cc1 (stereo not given),inactive,–
CC1=CCC(C(C)C)=CC1,inactive,–
C=O,inactive,–
COC(=O)c1ccc(=O)c2nc3/c(=C/O)c(O)cc(=O)c3[nH]c12,inactive,–
Cc1nc2sccn2c(=O)c1CCN1CCC(=C(c2ccccc2)c2ccc(F)cc2)CC1,inactive,–
COc1cc(C(=O)O[C@@H]2CC3CC[C@]2(C)C3(C)C)ccc1O,inactive,–
c1ccc(-c2ccncc2)cc1,inactive,–
C=CCCC[C@@H]1OC(=O)CNC(=O)C([C@@H](C)CC)NC(=O)[C@@H]2CCCN2C(=O)C([C@@H](C)CC)OC(=O)[C@H](Cc2ccccc2)N(C)C(=O)[C@H](C(C)C)NC(=O)C1(C)C (stereo not given in full),inactive,–
CO[C@H]1[C@@H]2C=CO[C@@H](O[C@H]3O[C@@H](CO)[C@H](O)[C@@H](O)[C@@H]3O)[C@@H]2[C@@]2(CO)O[C@@H]12,inactive,–
CC1CC2CCCC(O)=C2C(=O)O1 (stereo not given),inactive,–
C[C@H](NCc1ccc2c(c1)nc(NC(=O)c1ccc(-c3cn[nH]c3)s1)n2CCc1ccccc1)C(C)(C)C,12.2 µM (active),–
CC(=O)OC[C@H]1O[C@@H](Oc2cc(O)cc3oc(-c4ccc(O)cc4)cc(=O)c23)[C@H](O[C@@H]2O[C@@H](C)[C@H](O)[C@@H](O)[C@H]2O)[C@@H](O)[C@@H]1O,inactive,–
CCCCCCCC/C=C/CCCOC(C)=O,inactive,–
COc1ccc(C2OCC3(O)C(c4ccc(OC)c(OC)c4)OCC23)cc1OC (stereo not given),inactive,–
